An excerpt weighted towards active compounds, which were near 1.4% of everything screened.
GALR2 agonist: GALR2 (human) receptor agonism; GALR2-expressing cells, agonist activation read-out; activation, % (no concentration beside the values); 140,000 compounds, 0.48% hits; AID 803; in the data active means activation above about 5%, passing the limit was not always enough;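 further: 0% = vehicle buffer wells and 100% = reference agonist at full effect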
Target sequence (O43603 whole entry, looked up): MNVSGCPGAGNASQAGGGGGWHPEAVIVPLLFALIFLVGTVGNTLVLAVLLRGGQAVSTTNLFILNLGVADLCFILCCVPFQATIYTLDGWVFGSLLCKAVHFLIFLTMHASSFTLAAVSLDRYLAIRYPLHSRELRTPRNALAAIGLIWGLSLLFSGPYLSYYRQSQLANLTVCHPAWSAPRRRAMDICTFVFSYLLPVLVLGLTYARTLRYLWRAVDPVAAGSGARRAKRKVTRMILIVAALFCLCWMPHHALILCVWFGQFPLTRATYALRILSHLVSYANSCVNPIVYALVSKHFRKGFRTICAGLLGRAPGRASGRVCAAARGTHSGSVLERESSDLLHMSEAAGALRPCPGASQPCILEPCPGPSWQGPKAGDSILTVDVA
PTPN22 inh 2: blocks human PTPN22 phosphatase activity. inhibition, % at 2 µM. 96,000 compounds, 0.21% hits. AID 640. recombinant LYP catalytic domain, DiFMUP fluorescence. Q9Y2R2;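 active means inhibition at 2 µM at or above a set limit, the screen mean plus 3 SD, cut at about 24% in these data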;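 further: 0% = DMSO with enzyme and 100% = enzyme fully blocked by orthovanadate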
GALR2 antag: GALR2 (human) receptor antagonism; inhibition, % at 4 µM; AID 828; GALR2-expressing cells, antagonist mode; O43603; 140,000 compounds, 0.39% hits; in the data active means inhibition above about 27%;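 further: cells stimulated with galanin 1-16 at roughly its EC80; 0% = agonist challenge control and 100% = basal control without agonist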
S1P2 ag: S1P2 (human) receptor agonism. S1P2-expressing cell line, agonist reporter read-out. activation, % at 4.5 µM. 97,000 compounds, 0.46% hits. O95136. AID 729; in the data active means activation above about 16%;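 further: 0% = vehicle low control and 100% = maximal reference agonist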
S1P2 blocker: blocks the human S1P2 receptor. 97,000 compounds, 0.21% hits. O95136. inhibition, % at 5 µM. AID 736. cell-based S1P2 antagonist assay, inhibition at 5 uM; in the data active means inhibition above about 45%;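 further: CRE beta-lactamase reporter cells expressing human S1P2 stimulated with S1P; 0% = agonist at EC80 alone and 100% = agonist plus reference antagonist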
LYP act: LYP (human) phosphatase activation; 96,000 compounds, 0.11% hits; activation, % at 2 µM; recombinant LYP, DiFMUP fluorescence; 0 = plate median, 100 = signal doubled; Q9Y2R2;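 active means activation at 2 µM above a set limit, the mean plus 5 SD, cut at about 37% in these data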
GALR2 agon conf: confirmation of human galanin receptor 2 (GALR2) agonists. shares compounds with GALR2 agonist. GALR2-expressing cells, agonist activation. activation, % at 5.6 µM. 460 compounds, 10% hits; in the data active means activation above about 8.4%;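 further: 0% = buffer-only vehicle wells and 100% = full reference agonist response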
BLA act counter: beta-lactamase activation, GALR2 counterscreen; 460 compounds, 10% hits; shares compounds with GALR2 agonist; activation, % at 5.6 µM; CHO NFAT-bla reporter, beta-lactamase FRET activation;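 active means activation above the screen-wide mean activation plus 3 SD, cut at about 8% in these data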;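 further: 0% = DMSO with PBS wells and 100% = thapsigargin positive control wells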
Active calls of the source: *; x = no result given.

SMILES | GALR2 agonist | PTPN22 inh 2 | GALR2 antag | S1P2 ag | S1P2 blocker | LYP act | GALR2 agon conf | BLA act counter
CC(C)C(NC(=O)/C=C/c1cccc([N+](=O)[O-])c1)C(C)C | -2 | x | 4 | x | x | x | x | x
O=C(Cc1n[nH]c(=O)[nH]c1=O)N/N=C/c1cccc(O)c1 | 15* | 3 | 2 | -5 | -14 | -2 | -1 | -2
O=C(CCn1c(=O)c2ccccc2n(CC(=O)NCCC2=CCCCC2)c1=O)NCc1ccco1 | 86* | -1 | 15 | -8 | 15 | 2 | -1 | -4
CC(=O)C1=NN(c2ccccc2)C2(S1)S/C(=C\c1ccccc1)C(=O)N2c1ccccc1 (configuration not stated) | -1 | 7 | -10 | -1 | -6 | -4 | x | x
N#C/C(=C\c1c(N2CCCCCC2)nc2ccccn2c1=O)C(=O)NC1CCS(=O)(=O)C1 (configuration not stated) | 8.9* | x | -20 | x | x | x | 0 | 0
COc1ccc(C(NC(=O)/C=C/c2ccco2)c2ccc(OC)cc2)cc1 | -1 | x | 15 | x | x | x | x | x
Cc1cc2c(c(=O)n1Cc1ccc3c(c1)OCO3)C(c1cccnc1)C(C#N)=C(N)O2 (configuration not stated) | 23* | -22 | -3 | -11 | 9 | 19 | -1 | -2
Cc1[nH]n(-c2ccccc2)c(=O)c1Sc1ccc(Cl)cc1 | -2 | 11 | 11 | -8 | 12 | -7 | x | x
CC1=CC2=NC(=O)/C(=C\c3cc(C)n(-c4ccc(F)cc4)c3C)C(=N)N2O1 | 12* | x | -11 | x | x | x | 8 | 11*
CC1CCCN(c2c([N+](=O)[O-])c(=O)oc3ccccc23)C1 (configuration not stated) | 28* | 16 | -5 | -4 | 24 | -12 | 0 | 1
CCOC(=O)N1CCN(S(=O)(=O)c2ccc(C(=O)Nc3nnc(CSC)o3)cc2)CC1 | -1 | x | -2 | x | x | x | x | x
O=C(COc1ccc(Cl)cc1)NNC(=O)C(=O)N1CCCCC1 | 29* | 4 | 0 | -2 | -11 | 1 | 0 | 0
S=c1[nH]nc(-c2cc3c(s2)-c2ccccc2CC3)o1 | 10 | 19 | 2 | 9 | 14 | -15 | 2 | 5
Cc1c(CCO)c(=O)[nH]n1C(=O)c1ccc(F)cc1 | -1 | -4 | -4 | -3 | 13 | 7 | x | x
CC1=NNC(=O)C1CCC(=O)N/N=C/C(Br)=C/c1ccccc1 (configuration not stated) | -1 | x | 7 | x | x | x | x | x
Cc1cccc(C(=O)N=c2c(C#N)cc3c(=O)n4cccc(C)c4nc3n2Cc2ccco2)c1 | 8 | 15 | -8 | 3 | 6 | -16 | 5 | 8.3*
Cc1ccc(C2C(C=Nc3c(C)n(C)n(-c4ccccc4)c3=O)=C(c3ccccc3)Oc3ccccc32)cc1 (configuration not stated) | -2 | 0 | 1 | -7 | -5 | 4 | x | x
CN1C(=O)/C(=C/c2ccccc2OCc2ccccc2)NC1=S | 0 | x | -10 | x | x | x | x | x
CC(C)Cn1c(N)c(C(=O)NCC2CCCO2)c2nc3ccccc3nc21 (configuration not stated) | 12* | 4 | 0 | 14 | -31 | -4 | 2 | 3
CCCCCCc1cc2cc(C(=O)Nc3ccccc3)c(=O)oc2cc1O | 0 | x | -7 | x | x | x | x | x
Cc1nc2ccccc2n1CCc1nc2c3ccccc3nc(SCC(=O)NCc3ccco3)n2n1 | 8.7* | 9 | -1 | -5 | 1 | -10 | -1 | 1
CCOC(=S)SCC(=O)Nc1nc(-c2ccc(Br)cc2)cs1 | 16* | x | 8 | x | x | x | 5 | -4
CCOc1ccc(/C=C/[N+](=O)[O-])c2ccccc12 | -3 | -3 | 5 | 0 | 2 | 3 | x | x
CCOc1ccc(N2C(=O)CS/C2=N/NC(=O)COc2ccc3ccccc3c2)cc1 | -1 | 2 | -10 | -4 | 11 | 1 | x | x
O=C(CN1CCCCC1)Nc1cc(Cl)ccc1Cl | 180* | -6 | 1 | -7 | -25 | 4 | -1 | 0
CN(C)c1nc(C(N)=O)nc(N2CCOCC2)n1 | -3 | 8 | -5 | -7 | 2 | -9 | x | x
O=C(NCc1ccco1)c1cccs1 | 1 | 1 | 5 | -5 | 4 | -2 | x | x
CC1CCN(c2nc3ccc(C(=O)N4CCN(Cc5ccc6c(c5)OCO6)CC4)cc3s2)CC1 | -1 | -10 | -12 | -5 | 19 | 6 | x | x
O=C(NC(=S)Nn1cnnc1)c1cccc(Br)c1 | -1 | x | -19 | x | x | x | x | x
